Mtb FBA inh – Mtb FBA enzyme inhibitors, primary screen, biochemical, fluorescence, strain H37Rv; Fructose-bisphosphate aldolase (Mycobacterium tuberculosis (strain ATCC 25618 / H37Rv)), …; AID 588726, 2011; purified M. tuberculosis FBA, fluorescence read-out; actives 2.3% (n = 360,000); inhibition, % at 1 µM;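 note: 0% = vehicle and 100% = reference inhibitor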
BJeLR viability – MLPCN primary cell-based screen for lethality selective to Ras in HRASV12 cells. BJeLR (HRASV12) viability, CellTiter-Glo ATP luminescence, 48 h. inhibition, % (no concentration beside the values). actives 0.17% (n = 300,000); in the data active = inhibition above about 50%
GDH-TPI counter-1 – GDH-TPI coupling enzyme inhibitors, primary screen, artefact control for M. tuberculosis FBA inhibitor project, biochemical, absorbance, full deck. GDH-TPI coupled enzyme counterscreen, NADH absorbance. inhibition, % at 4.8 µM. actives 1.2% (n = 360,000); in the data active = inhibition above about 30%;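 note: 0% = DMSO wells and 100% = wells lacking the enzyme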
PrPC surface inh – inhibitors of human cell surface prion protein PrPC, primary screen, cell-based, TR-FRET; Major prion protein (Homo sapiens), P04156; TR-FRET read-out; inhibition, % at 13.8 µM; actives 0.43% (n = 370,000); in the data active = inhibition above about 24%; note: 0% = median of the test wells and 100% = reference compound wells
RecA intein inh – Mtb RecA intein splicing inhibitors, primary screen, biochemical, fluorescence, HTS; cell-free RecA intein splicing; inhibition, % (test concentration not listed); actives 0.75% (n = 290,000); AID 2221, 2009; in the data active = inhibition above about 30%;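 note: 0% = vehicle wells and 100% = reference inhibitor control wells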
Mtb FBA confirm – M. tuberculosis aldolase blockers, biochemical, fluorescence, strain H37Rv, confirmation. shares compounds with Mtb FBA inh. purified M. tuberculosis FBA, fluorescence read-out. inhibition, % at 1 µM. actives 78% (n = 5,600). AID 651616, 2012;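 note: 0% = vehicle wells and 100% = reference inhibitor wells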
GDH-TPI counter-2 – GDH-TPI coupling enzyme inhibitors, artefact control for M. tuberculosis FBA inhibitor project, biochemical, fluorescence, high throughput; shares compounds with Mtb FBA inh; AID 652141, 2013; GDH-TPI coupled enzyme counterscreen; actives 81% (n = 5,600); inhibition, % at 1 µM; in the data active = inhibition above about 10%
* = called active by the depositor; i = inactive; . = no result shown; + = active, no number. Only some compounds are listed: those with a hit (about 4.2% of all), similar ones and a draw of the others. Cut-off read from the data, not from the text of the source, unless noted: active = inhibition above about 27%; inactive = the rest.

SMILES	Mtb FBA inh	BJeLR viability	GDH-TPI counter-1	PrPC surface inh	RecA intein inh	Mtb FBA confirm	GDH-TPI counter-2
CCOC(=O)[C@@]12CN(C(=O)OC(C)(C)C)CC=C1N(Cc1ccc(OC)cc1)C(=O)[C@H]2CC(=O)N1CCCCC1	.	.	.	-13	.	.	.
Nc1ccc2ccc3cccc[n+]3c2c1	-5	3	10	-22	i	.	.
CC(=O)Nc1cccc(-c2cn3ccccc3n2)c1	43*	2	8	-4	-1	40*	41*
Cc1cc(C=O)c(C)n1-c1ccc(N2CCCCC2)c([N+](=O)[O-])c1	-2	-2	2	1	6	.	.
Cc1cc(=O)oc2cc(OCC(=O)NCc3cccnc3)ccc12	17	-2	-6	4	.	.	.
O=c1nc2c(-c3ccccc3F)n[nH]n2c2ccccc12	49*	-3	-2	-7	0	77*	57*
C/C(=N/Nc1ccc(C)cc1)C1(C)N(O)C(C)(C)C(c2ccco2)=[N+]1[O-] (stereo unspecified)	33*	2	8	-1	-1	74*	58*
Nc1ccc(C=Cc2ccc(N)cc2)cc1	88*	.	.	11	.	153*	116*
Cn1c(-c2cccc(F)c2)nc2c1c(=O)[nH]c(=O)n2Cc1ccccc1	28*	-6	-13	8	-2	4	-3
COc1ccc(/C=C2\CC3(OC(=O)c4ccco4)CCCN2C3)cc1 (stereo unspecified)	.	.	.	-15	.	.	.
CC(C)CNC(=S)N(CCN(C)C)Cc1cc2cc3c(cc2[nH]c1=O)OCCO3	27*	-7	15	-1	-3	45*	39*
Cc1cc(C(=O)NCc2ccccc2)c(=O)[nH]c1C	56*	1	4	4	-1	103*	74*
COc1cccc(-c2c(-c3ccccc3OC)ncn2Cc2cccc(-c3ccccc3)c2)c1	.	.	.	2	.	.	.
CCOCCCNC(=O)c1cc2c(=O)n(CC)c3ccccc3c2s1	59*	3	12	-13	-1	+	+
CCCCOc1ccc(C(=O)NC2CCCCN(CC)C2=O)cc1 (stereo unspecified)	.	.	.	0	.	.	.
O=C(Nc1nc2ncccn2c1-c1ccccc1)C1CC1	.	.	.	-3	.	.	.
CC(=O)Nc1cncc(-c2cccc(C(=O)N3CCOCC3)c2)n1	4	.	6	3	.	.	.
CCc1ccc2oc(-c3ccc(NC(C)=O)cc3)nc2c1	69*	16	-5	10	1	181*	126*
Cn1cc(-c2cccc3[nH]cc(-c4ccccc4)c23)c2ccccc21	.	.	.	-2	.	.	.
CNC(=O)N(O)C1N(/N=C/c2cccnc2)C(=S)SC1(C)C (stereo unspecified)	-1	2	17	-2	-11	.	.
N#Cc1nc(-c2ccccc2F)oc1NCCN1CCOCC1	36*	1	12	-6	0	84*	81*
Cc1coc2c1c(C)cc1oc(=O)c(CC(=O)N[C@@H](CC(C)C)C(=O)O)c(C)c12	79*	-1	19	7	-2	177*	141*
Cn1c(SCc2cccc([N+](=O)[O-])c2)nc2ccccc2c1=O	2	.	9	7	.	.	.
COc1ccc(OC[C@@H](O)CN2CCC(C(O)(c3ccccc3)c3ccccc3)CC2)cc1	.	.	.	-7	.	.	.
COc1ccc(CCNC(=O)c2cnn(-c3ccccc3)c2N)cc1OC	.	.	.	3	.	.	.
O=C(CC1Sc2ccccc2NC1=O)OCc1cc(=O)oc2cc(O)ccc12 (stereo unspecified)	35*	16	21	-2	-16	91*	80*
O=S(=O)(Nc1ccc2oc(-c3ccccc3)nc2c1)c1ccccc1	50*	2	4	9	11	141*	112*

Screening results as filed in PubChem BioAssay.
